Assay results as given in PubChem BioAssay (NCATS).
Records with an inconclusive call do not appear. Calls of active or inactive are those of the source. Unless noted, the call rests on the fitted dose curve.

Columns and labels:
[1] = qHTS drug screen for cell cycle checkpoint inhibitors in PARPi-resistant BRCA-mutant ovarian cancer cell lines. (AID 1963452); details: PEO1/OlaR viability, CellTiter-Glo luminescence, 96 h, stronger effect = lower value
How it was run: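 PEO1, PEO4 and PEO1/OlaR ovarian cancer cells, 600 per well, exposed 96 h at 37C to a dilution series. Viability read by CellTiter-Glo luminescence, normalized to DMSO and empty wells; activity summarized as Z-AUC.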

[2] = Dual reporter qHTS for antagonist of Pregnane X Receptor (hPXR) against the NCATS DSHEA and TCM libraries: Fluorescence Readout (AID 1920061; active means well fitted curve in the direction sought with a large enough effect; an effect the other way counts as inactive or inconclusive; further: 0% is about no effect); details: PXR dual reporter cells, antagonist mode; series mostly up to 40 µM
How it was run: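 hPXR-Luc HepG2 cells exposed 24 h at 37 C to compounds with 2 uM rifampicin in antagonist mode; luciferase luminescence measured by ONE-Glo, with CellTiter-Fluor viability read beforehand.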

[3] = qHTS for identification of novel therapeutic agents for treatment of microphthalmiaassociated transcription factor (MiT) renal cell carcinoma (RCC) (AID 1963991); details: CellTiter-Glo, 48 h, stronger effect = lower value
How it was run: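 Three TFE3-fusion RCC lines (UOK109, UOK124, UOK145), 500 cells/well in complete medium, were treated with MIPE 4.0 compounds for 48 hours at 37 C. Viability was by CellTiter-Glo luminescence, normalized to DMSO (100%) and empty wells (0%); curves fitted over 11 concentrations.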

[4] = qHTS profiling for inhibitors of Plasmodium falciparum proliferation (AID 504749; active means well fitted curve in the direction sought with a large enough effect; an effect the other way counts as inactive or inconclusive;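 further: 0% = DMSO vehicle and full inhibition = artemisinin control; nearly all actives have a fitted effect of over 60% in size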); details: P. falciparum in erythrocytes, SYBR Green DNA, 72 h, at 28.7 µM (top of the series)
How it was run: (§1)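 Each compound contacts P. falciparum-infected red blood cells for 72 h at 37 C; lysis buffer (Tris, EDTA, saponin, Triton X, SYBR Green I) is added and fluorescence measured next morning; values normalized to controls.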

3D7 = assay: as above; details: P. falciparum in erythrocytes, SYBR Green DNA, 72 h; series mostly up to 28.7 µM
How it was run: as §1

AA1029 = assay: as above; details: P. falciparum in erythrocytes, SYBR Green DNA, 72 h; series mostly up to 28.7 µM
How it was run: as §1

AS120 = assay: as above; details: P. falciparum in erythrocytes, SYBR Green DNA, 72 h; series mostly up to 28.7 µM
How it was run: as §1

ATS189 = assay: as above; details: P. falciparum in erythrocytes, SYBR Green DNA, 72 h; series mostly up to 28.7 µM
How it was run: as §1

ATS95 = assay: as above; details: P. falciparum in erythrocytes, SYBR Green DNA, 72 h; series mostly up to 28.7 µM
How it was run: as §1

[5] = measured here: PEO1 parental Z-AUC

## O=C(Nc1ccc(OC(F)(F)F)cc1)c1sccc1NCc1ccnc2ccccc12
[1]
  Z-AUC: 0.246 (inactive)
[1]; [5]
  Z-AUC: -0.378
[1]; measured here: PEO4 Z-AUC
  Z-AUC: -0.233

## Cc1cc2nc3c(=O)[nH]c(=O)nc-3n(CC(O)C(O)C(O)CO)c2cc1C (stereo not drawn)
[2]
  outcome: inactive
[1]
  Z-AUC: -0.035 (inactive)
[1]; [5]
  Z-AUC: 0.9
[1]; measured here: PEO4 Z-AUC
  Z-AUC: 1
[3]; TFE3-RCC UOK109 viability, measured here: UOK109 Z-AUC
  z-score: 1.42
[3]; TFE3-RCC viability, measured here: UOK124 Z-AUC
  z-score: 0.421
[3]; TFE3-RCC viability, measured here: UOK145 Z-AUC
  z-score: 0.538
[4]; parasite line A
  activity, negative = inhibition: -17.3% (inactive)
[4]; parasite line B
  activity, negative = inhibition: -10.6% (inactive)
3D7
  Potency: inactive
AA1029
  Potency: inactive
AS120
  Potency: inactive
ATS189
  Potency: inactive
ATS95
  Potency: inactive

## Nc1ccn([C@@H]2O[C@H](CO)[C@@H](O)[C@H]2O)c(=O)n1
[1]
  Z-AUC: 0.821 (inactive)
[1]; [5]
  Z-AUC: 1.45
[1]; measured here: PEO4 Z-AUC
  Z-AUC: 1.4

## CC(C)Oc1cc(Nc2nc(N[C@@H](C)c3ccc(F)cn3)ncc2Cl)[nH]n1
[1]
  Z-AUC: -1.59 (inactive)
[1]; [5]
  Z-AUC: -1.36
[1]; measured here: PEO4 Z-AUC
  Z-AUC: -0.661

## CN(C)c1ccccc1CN1CCCN(Cc2ccccc2N(C)C)C1c1ccncc1
[1]
  Z-AUC: -0.339 (inactive)
[1]; [5]
  Z-AUC: 0.0487
[1]; measured here: PEO4 Z-AUC
  Z-AUC: -0.169

## Cc1c(C(=O)Nc2ccc(N3C[C@@H](C)O[C@@H](C)C3)nc2)cccc1-c1ccc(OC(F)(F)F)cc1
[1]
  Z-AUC: 0.823 (inactive)
[1]; [5]
  Z-AUC: 1.06
[1]; measured here: PEO4 Z-AUC
  Z-AUC: 0.91

## Cn1cnc(-c2cc3nccc(Oc4ccc(NC(=S)NC(=O)Cc5ccccc5)cc4F)c3s2)c1
[1]
  Z-AUC: -0.0485 (inactive)
[1]; [5]
  Z-AUC: 0.327
[1]; measured here: PEO4 Z-AUC
  Z-AUC: 0.301

## CN(C)CC[C@H](CSc1ccccc1)Nc1ccc(S(=O)(=O)NC(=O)c2ccc(N3CCN(Cc4ccccc4-c4ccc(Cl)cc4)CC3)cc2)cc1[N+](=O)[O-]
[1]
  Z-AUC: -0.74 (inactive)
[1]; [5]
  Z-AUC: 0.0363
[1]; measured here: PEO4 Z-AUC
  Z-AUC: -1.54

## Cc1ccccc1-n1c(Cn2nc(-c3cccc(O)c3)c3c(N)ncnc32)nc2cccc(C)c2c1=O
[1]
  Z-AUC: -1.13 (inactive)
[1]; [5]
  Z-AUC: -0.546
[1]; measured here: PEO4 Z-AUC
  Z-AUC: -0.912
